Compounds with a hit are over-represented: about 1.3% of the library has one in this group of screens.
BRCA1 expr up: increases BRCA1 expression; AID 624202; actives 1.1% (n = 380,000); MCF7-BRCA1-FFLuc reporter, luminescence, 48 h; response scale: scaled: vehicle 0%, 10 µM genistein 100%; Potency, µM (series often up to 46.1 µM), usual class: activators; further: nearly all actives have a fitted effect of over 80% in size
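MCF7 cells carrying a BRCA1-firefly luciferase reporter (2000 cells/well, phenol-red free MEM) were attached for 2 h at 37 °C, then given compounds for 48 h. Luminescence was read 15 min after luciferase reagent; activity normalized to genistein (10 microM) and DMSO.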
PTHR1 ag: agonists of human PTHR1 parathyroid hormone receptor | actives 0.075% (n = 410,000) | HEK293 GP2 PTHR1 cells, GloSensor cAMP luminescence, 1 h | Potency, µM (series often up to 115 µM), most hits filed as activators; further: nearly all actives have a fitted effect of over 55% in size
Target sequence (Q03431 whole entry, looked up): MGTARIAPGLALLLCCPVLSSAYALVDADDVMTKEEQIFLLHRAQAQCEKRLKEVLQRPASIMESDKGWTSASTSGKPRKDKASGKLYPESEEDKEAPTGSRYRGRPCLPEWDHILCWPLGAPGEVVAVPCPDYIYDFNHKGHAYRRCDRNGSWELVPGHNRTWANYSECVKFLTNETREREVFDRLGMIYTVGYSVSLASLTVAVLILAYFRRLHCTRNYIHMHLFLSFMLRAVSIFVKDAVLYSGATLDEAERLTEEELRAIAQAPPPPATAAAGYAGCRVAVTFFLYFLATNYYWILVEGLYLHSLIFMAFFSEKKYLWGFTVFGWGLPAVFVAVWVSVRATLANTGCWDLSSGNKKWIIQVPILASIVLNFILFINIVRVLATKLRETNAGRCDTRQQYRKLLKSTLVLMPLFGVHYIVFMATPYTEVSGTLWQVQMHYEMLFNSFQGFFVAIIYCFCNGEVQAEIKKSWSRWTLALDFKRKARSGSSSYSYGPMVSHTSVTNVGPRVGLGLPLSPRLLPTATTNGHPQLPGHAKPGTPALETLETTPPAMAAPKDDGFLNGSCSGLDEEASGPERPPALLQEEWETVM
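HEK-293-derived GP2 cells expressing PTHR1 and a GloSensor cAMP reporter, 3,000/well, plated overnight, given luciferin plus IBMX (each 0.5 mM as added) for 1 h at 37 °C, then compound for 1 h at 37 °C. Luminescence was read after 15 min at room temperature.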
BCR signal inh: chronic active BCR signaling inhibition; ABC-DLBCL IkBa-CBG/CBR reporter, luminescence ratio, 4 h; Potency, µM (top dose mostly 46.1 µM), usual class: inhibitors; actives 0.05% (n = 340,000); active means well fitted inhibition curve with a large enough effect in the signal ratio, with a control signal flat, not every such curve was filed as active; inconclusive means small, poorly fitted or top-dose-only effect, or effect the other way, or a change in a side signal; the % refers to the signal ratio
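Cell line TMD8 (human ABC DLBCL), stably expressing tet-inducible CBG68-IkBa fusion and CBR; IMDM/0.5% FBS; cpd up to 46 uM; dox induction, 4 h, 37C/5% CO2; dual luminescence; green/red ratio; MG132 control.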
IL2 activator: activates IL-2 in a cell-based reporter assay. activation, % (series mostly up to about 46 µM). IL-2 activation reporter assay, cell-based qHTS; stimulated with anti-CD3/CD4/CD28 beads; in transgenic mouse T cells. actives 0.065% (n = 360,000). AID 652025; in the data active means activation above about 50%; inconclusive means mostly about 30% to 49%
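Unstimulated transgenic mouse T cells preincubated 60 min with compound, then stimulated with anti-CD3/anti-CD4-coated beads plus anti-CD28 for 18 h at 37 degrees C. IL-2 response read as EGFP and DsRed fluorescence by plate cytometry.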
TCR act: activators of T cell receptors; 330,000 tested, under 10 active; AID 504894; Potency, µM (doses to about 9.22 µM), actives largely listed as activators; primary human leukocytes, anti-CD3, IL-2 HTRF, 48 h
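Readout: HTRF IL-2, Eu-cryptate/d2 antibody pair, 320nm excitation, 665nm emission. Stimulus: a-CD3 beads, no co-stimulation. Cells: primary human leukocytes. Exposure: 48 hr with compound.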
Mito fusion yeast: mitochondrial division inhibition or fusion activation | S. cerevisiae fusion-defective mutant growth rescue, CellTiterGlo 48 h | Potency, µM (highest dose often 46.1 µM), usual class: activators | actives 0.23% (n = 320,000) | AID 485298; further: nearly all actives have a fitted effect of over 45% in size
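Luminescent cell viability in 1536-well qHTS format served as the measure of rescued growth in ts fusion-mutant S. cerevisiae cultured on non-fermentable YPEG for 48 hours at 37C.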
Of the large screens only hits and unclear results are named; the others gave an inactive call. Unless noted, the call rests on the fitted dose curve; in most records, active means well fitted curve in the direction sought with a large enough effect; inconclusive means small, poorly fitted or top-dose-only effect, or another doubt; inactive means no such curve, though single readings can be large; an effect the other way counts as inactive or inconclusive.

S=C(NCCCc1cnc[nH]1)NCCCN(CCc1ccc(Cl)cc1)c1ccc(Br)cn1	none (no result: PTHR1 ag, BCR signal inh, IL2 activator, TCR act, Mito fusion yeast)
CCOc1ccc2oc(C(=O)Nc3ccc4c(c3)OCO4)c(C)c2c1	BRCA1 expr up 2.8µM, BCR signal inh inconclusive
CCCc1cc(C(=O)NCCc2ccccc2)no1	BRCA1 expr up 4µM, BCR signal inh inconclusive
CCOc1ccc(/C=C/C(=O)Nc2ccc(OC)cc2[N+](=O)[O-])cc1	IL2 activator 114.0
CN1CCN(C(=O)CSc2nnc(COc3ccc(Cl)cc3)o2)CC1	none
COc1cc(OC)c(/C=C/c2cc3c4ccccc4ccc3[n+](C)c2)c(OC)c1	none (no result: PTHR1 ag, BCR signal inh, IL2 activator, TCR act, Mito fusion yeast)
O=C(CCN1C(=O)/C(=C/C=C/c2ccccc2)SC1=S)Nc1ccccn1	BCR signal inh inconclusive (no result: TCR act)
CCc1ccc2nc3n[nH]c(N)c3cc2c1	BRCA1 expr up inconclusive, BCR signal inh 13µM
CCCNC(=O)c1cc(Cl)c(NC(=O)C2=CSCCO2)cc1OC	BRCA1 expr up 7.9µM
CC(=O)Nc1cc([N+](=O)[O-])cc(NC(C)=O)c1NC(C)=O	none (no result: PTHR1 ag, BCR signal inh, IL2 activator, TCR act, Mito fusion yeast)
COc1ccc(NC(=O)Nc2nnc(C(C)C)s2)cc1	BRCA1 expr up 10µM
O=C(CSc1cccc[n+]1[O-])Nc1cc2c(cc1Cl)C(=O)c1ccccc1C2=O	BRCA1 expr up 10µM, BCR signal inh inconclusive
CC(=O)OCC(=O)[C@H]1CC[C@H]2[C@@H]3CCC4=CC(=O)CC[C@]4(C)[C@H]3CC[C@]12C	BCR signal inh inconclusive
O=C1CCN(Cc2ccccc2)CCN1CCSc1ccccc1	BRCA1 expr up 8.9µM
Cc1ccc(S(=O)(=O)N2CCN(c3nc(-c4ccnnc4)nc4ccccc34)CC2)cc1	none (no result: PTHR1 ag, BCR signal inh, IL2 activator, TCR act, Mito fusion yeast)
Cc1ccc(SCCC(=O)N2CCC(C)CC2)cc1	BRCA1 expr up 10µM
CCc1cc2c(=O)n(CC(C)C)cnc2s1	BRCA1 expr up 11µM, BCR signal inh inconclusive
O=S(=O)(c1ccc(Br)cc1)N1CCN(c2nc(-c3ccccc3)nc3ccccc23)CC1	none (no result: PTHR1 ag, BCR signal inh, IL2 activator, TCR act, Mito fusion yeast)
C[C@]12CCC3C(CC=C4C[C@@H](O)CC[C@@]43C)C1CCC2[C@]1(C)CCC(=O)O1 (stereo partly drawn)	BCR signal inh inconclusive
Cn1c(=O)n(-c2ccc(C(C)(C)C#N)cc2)c2c3cc(-c4cnc5ccccc5c4)ccc3ncc21	none (no result: PTHR1 ag, BCR signal inh, IL2 activator, TCR act, Mito fusion yeast)
COc1ccccc1CNCC(=O)Nc1ccc(N2CCOCC2)cc1	none
O=c1ccc2c(OCCCCc3ccccc3)c3ccoc3cc2o1	Mito fusion yeast 5.2µM (no result: BRCA1 expr up, PTHR1 ag, BCR signal inh, IL2 activator, TCR act)
O=C(NCCSc1ccccc1)c1cccnc1	BRCA1 expr up 14.1µM, BCR signal inh inconclusive
O=C(N/N=C/c1cccc2ccccc12)c1cccs1	BRCA1 expr up 4µM, BCR signal inh inconclusive
C=C1C=C(C)n2ncc(C(=O)Nc3ccccc3C(=O)OC)c2N1	none (no result: PTHR1 ag, BCR signal inh, IL2 activator, TCR act, Mito fusion yeast)
O=C1CC(c2cccc([N+](=O)[O-])c2)c2c(ccc3ccccc23)N1 (stereo not drawn)	BCR signal inh inconclusive
O=S(=O)(Cc1noc(-c2ccc(Cl)cc2)n1)Cc1ccco1	BRCA1 expr up 7.9µM
CCCc1cc(C(=O)Nc2cc(C)ccc2O)no1	BRCA1 expr up 2.8µM, BCR signal inh inconclusive
Cc1ccc(NC(=O)c2ccc(-n3nncc3-c3ccccc3)cc2)cc1	none (no result: PTHR1 ag, BCR signal inh, IL2 activator, TCR act, Mito fusion yeast)
COCCCNC(=O)c1cc2cc3cc(OC)ccc3nc2o1	none
CC(=O)c1cccc(NC(=O)c2cc(-c3cccs3)on2)c1	BRCA1 expr up 10µM
CC(C)(C)Cc1nnc(NC(=O)c2ccc([N+](=O)[O-])cc2)s1	BRCA1 expr up 5.6µM, BCR signal inh inconclusive
CCOc1ccc2oc(C(=O)Nc3ccc(N4CCOCC4)cc3)c(C)c2c1	none (no result: BCR signal inh)
CCc1nnc(NC(=O)c2cc(C)oc2C)s1	BRCA1 expr up 5.6µM
O=C(NCCNC(=O)Nc1ccc(Cl)cc1)Nc1ccc(Cl)cc1	none (no result: BCR signal inh, Mito fusion yeast)
COc1cccc(C(=O)N=c2sc3cc(S(C)(=O)=O)ccc3n2C)c1	BRCA1 expr up 6.3µM
CCOC(=O)c1nc(C)n(-c2cc(OC)c(Cl)cc2Cl)n1	none
Cc1cccc(Cc2nnc(CCC(=O)N(C)CCc3ccccc3)o2)c1	BRCA1 expr up 3.5µM
CCOc1ccc2nc(SCC(=O)N(C)C3CCS(=O)(=O)C3)[nH]c2c1 (stereo not drawn)	none
O=c1oc2ccccc2cc1-c1nc(-c2ccccc2)no1	BRCA1 expr up 13µM, BCR signal inh inconclusive
CCOC(=O)c1cnc(Nc2nc3ccccc3o2)nc1CSC(=S)N(CC)CC	BCR signal inh 0.58µM
COc1cc2nc(N3CCCN(C)CC3)nc(N(C)C)c2cc1OC	none (no result: PTHR1 ag, BCR signal inh, IL2 activator, TCR act, Mito fusion yeast)
COCC1CCCN(C(=O)c2cc(COc3ccc(C(C)=O)cc3)on2)C1 (stereo not drawn)	BRCA1 expr up inconclusive (no result: BCR signal inh, Mito fusion yeast)
C=C(C)C1Cc2cc3ccc(=O)oc3cc2O1 (stereo not drawn)	BRCA1 expr up 10µM, BCR signal inh inconclusive
COc1ccc(C(=O)NCCN2CCOCC2)c(OC)c1	none
Cc1cc(C)cc(N=c2c([N+](=O)[O-])nn(-c3ccc(Cl)cc3)n2O)c1	none
O=C(NCCCSc1ccccc1)c1cccnc1	none
CSc1nc2ccc(NC(=O)c3cccs3)cc2s1	BRCA1 expr up 4.5µM, BCR signal inh inconclusive (no result: Mito fusion yeast)
O=C(CSc1ccccc1)Nc1nccs1	none
COc1cc(/C=C2\C=Cc3ccccc32)cc(OC)c1OC	none (no result: PTHR1 ag, BCR signal inh, IL2 activator, TCR act, Mito fusion yeast)
CNc1nc(C)c(C(=O)OCC(=O)OC)s1	none
COc1cccc(C2Nc3ccccc3C(=O)N2O)c1O (stereo not drawn)	none
CCCn1nnc(NC(=O)c2ccc(Cl)cc2Cl)n1	BRCA1 expr up 2.51µM, BCR signal inh inconclusive
OCCCNc1nc(-c2ccc(Br)cc2)nnc1-c1ccc(Cl)cc1	BCR signal inh inconclusive, Mito fusion yeast 22µM
COc1ccc(C)cc1NC(C)C(=O)c1c[nH]c2ccccc12 (stereo not drawn)	none (no result: PTHR1 ag, BCR signal inh, IL2 activator, TCR act, Mito fusion yeast)
CN1C(=O)C2C=CC1C1C(=O)N(c3ccccc3)C(=O)C21 (stereo not drawn)	BCR signal inh inconclusive, Mito fusion yeast 6.31µM
CCC1Oc2ccc(C)cc2N(CC(=O)N2CCCC2)C1=O (stereo not drawn)	none
CC1CCC(NC(=O)c2ccc(CS(=O)(=O)c3ccc(Cl)cc3)o2)CC1 (stereo not drawn)	none (no result: BRCA1 expr up, IL2 activator, TCR act, Mito fusion yeast)
NC(Cc1ccc(F)cc1)c1csc(NC(=O)NC(c2ccccc2)c2ccccc2)n1 (stereo not drawn)	none (no result: BCR signal inh, TCR act, Mito fusion yeast)
O=C(Oc1cccc(Nc2ncnc3ccccc23)c1)c1ccccc1Cl	BCR signal inh inconclusive, Mito fusion yeast inconclusive
Cc1ccc(C(=O)NNC(=O)c2ccc(S(=O)(=O)N3CCCCC3)cc2)cc1	none (no result: Mito fusion yeast)
COc1ccc2oc(C(=O)C3CC3)c(N)c2c1	BRCA1 expr up 6.3µM

Screens deposited in PubChem BioAssay by National Center for Advancing Translational Sciences (NCATS).
